# Values joined by “and” are separate entries in the source; they are usually repeats but may differ in a detail not shown here. Identical values can stand only once. The panel holds about 79,000 compounds, 15% with a hit somewhere; the sample as a whole holds those more often. A number with no mark means an inactive call. Active and inactive are the calls of the source. No stated cut-off is given here; in the data, active means growth inhibition above about 70%; inactive means the rest.
# Key:
# [1] = NCI Yeast Anticancer Drug Screen. Data for the rad50 strain (AID 155);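 further: 0% = growth of vehicle-only cultures of the same strain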; conditions: S. cerevisiae rad50 strain growth inhibition, hits give high values
# Method in brief: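 Relative growth inhibition (compound vs vehicle) was measured in yeast with a defined repair-gene alteration.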
# [2] = NCI Yeast Anticancer Drug Screen. Data for the mec2-1 strain (AID 157); conditions: S. cerevisiae mec2-1 strain, hits give high values
# Method in brief: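 Compounds were applied to mec2-1 yeast cells. Their growth was then compared with that of vehicle-treated cultures to give growth inhibition.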
# [3] = NCI Yeast Anticancer Drug Screen. Data for the sgs1 mgt1 strain (AID 161);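 further: 0% = growth of cultures given vehicle only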; conditions: S. cerevisiae sgs1 mgt1 strain, hits give high values
# Method in brief: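 Compounds are added to genetically altered yeast, and growth is compared with cultures given vehicle alone to give percent inhibition.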
# [4] = NCI Yeast Anticancer Drug Screen. Data for the cln2 rad14 strain (AID 165);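 further: 0% = growth equal to vehicle treated cultures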; conditions: S. cerevisiae cln2 rad14 strain, hits give high values
# Method in brief: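 Strain: cln2 rad14 yeast, altered in cell cycle control and DNA damage repair. Read-out: growth inhibition vs vehicle.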
# [5] = NCI Yeast Anticancer Drug Screen. Data for the mlh1 rad18 strain (AID 175); conditions: S. cerevisiae mlh1 rad18 strain growth inhibition, hits give high values
# Method in brief: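 A repair-deficient yeast strain is exposed to test compound, and growth is scored relative to vehicle-treated controls.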
# [6] = NCI Yeast Anticancer Drug Screen. Data for the bub3 strain (AID 167); conditions: S. cerevisiae bub3 mutant strain, hits give high values
# Method in brief: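 Screening used yeast with an engineered genetic alteration affecting cell cycle control. Compound-exposed cultures were compared with vehicle cultures, and reduced growth was taken as inhibition.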
# [7] = at 5.0 µM (retest, dose inferred, filed as 0.5)
# [8] = at 50.0 µM (retest, dose inferred, filed as 5.0)
SMILES,"growth inhibition [1, 7]","growth inhibition [1, 8]",growth inhibition ([1]; at 50.0 µM),"growth inhibition [2, 7]","growth inhibition [2, 8]",growth inhibition ([2]; at 50.0 µM),"growth inhibition [3, 7]","growth inhibition [3, 8]",growth inhibition ([3]; at 50.0 µM),"growth inhibition [4, 7] [%]","growth inhibition [4, 8]",growth inhibition ([4]; at 50.0 µM),"growth inhibition [5, 7]","growth inhibition [5, 8]",growth inhibition ([5]; at 50.0 µM),"growth inhibition [6, 7]","growth inhibition [6, 8]",growth inhibition ([6]; at 50.0 µM)
O=C1/C(=C(/Br)I)c2ccccc2-c2ccccc21,98% (active),87% (active),7.85%,99% (active),91% (active),58.9%,96% (active),94% (active),64.3%,53,90% (active),44%,99% (active),88% (active),59%,–,–,–
O=C(O)/C=C/c1ccc2c(c1)CC1(Cc3ccccc3C1)C2,27%,82% (active),45.6%,40%,90% (active),66.2%,84% (active),87% (active),73% (active),64,93% (active),83.3% (active),67%,88% (active),80% (active),–,–,–
C[Si](C)(CCC(=O)O)O[Si](C)(C)CCC(=O)O,-6%,91% (active),99.5% (active),-4%,92% (active),99.7% (active),-6%,91% (active),99.5% (active),-1,59%,98.2% (active),-1%,68%,99.2% (active),–,–,–
O=C(Nc1ccccc1C(=O)NC(=O)c1ccccc1NC(=O)c1ccccc1)c1ccccc1,-4%,99% (active),58.9%,10%,99% (active),57.5%,–,–,–,4,99% (active),40.8%,5%,99% (active),63.5%,-1%,99% (active),46.1%
CCOC(=O)/C=C1/C(=O)OC2C1OC1OC(C)(C)OC12 (stereo unspecified),9%,99% (active),6.3%,16%,100% (active),34.8%,-5%,100% (active),57%,37,100% (active),-15.1%,7%,99% (active),54.8%,–,–,–
ClC1c2ccccc2Cc2cccnc21 (stereo unspecified),–,–,–,11%,24%,11.8%,10%,59%,12.2%,4,22%,-5.1%,8%,76% (active),23.5%,7%,48%,-6.6%
[Cl][Co][Cl].[NH-]CC[N-]CC[N-]CC[NH-],–,–,29.6% and -6.2% and 5.8%,–,–,16.8% and -10.4% and 22.6%,–,–,13.9% and 16.4% and 32.5%,–,–,28.4% and 16.1% and 18.5%,–,–,6.35% and 12.3% and 47%,–,–,14.1% and 19.4% and 25.4%
Cc1ccc(N=C2SC(=S)N(CCC[N+](C)(C)C)C2=Nc2ccc(C)cc2)cc1,-5%,99% (active),99.2% (active),–,–,–,-10%,99% (active),99.5% (active),12,99% (active),99.5% (active),3%,100% (active),99.4% (active),-4%,99% (active),99.4% (active)
COc1ccc2[nH]c3ccc4cc[n+](CCN5CCC(C6CCN(CC[n+]7ccc8ccc9[nH]c%10ccc(OC)cc%10c9c8c7)CC6)CC5)cc4c3c2c1,–,–,–,57%,98% (active),93.5% (active),29%,98% (active),90.1% (active),34,96% (active),91.1% (active),77% (active),97% (active),90.5% (active),22%,96% (active),91.1% (active)
CCCCCCCCCCCC(=O)OCC1CO1 (stereo unspecified),–,–,–,-13%,-8%,-4.65%,6%,1%,24.6%,29,-55%,34%,-16%,3%,-11.4%,9%,-44%,-6.5%
O=C1c2ccccc2C(=O)c2sc(Nc3ccc(Cl)c(Cl)c3)nc21,89% (active),98% (active),90% (active),–,–,–,99% (active),98% (active),93.2% (active),68,98% (active),88% (active),91% (active),97% (active),91.3% (active),99% (active),97% (active),91.2% (active)

# — PubChem BioAssay (NCI)
